Inhibition data for 28 compounds are collected here from PubChem BioAssay AID1654 (Sanford-Burnham Center for Chemical Genomics, 2009).

The whole screen tested about 290,000 compounds, of which about 1,500 (0.52%) were called active. The list comes from a sample in which actives are over-represented; it also holds similar structures and randomly drawn compounds. Unmarked numbers belong to inactive results. Rule as the data show it: active = inhibition above about 50%; inactive = the rest.

In the assay the target is Dual specificity protein phosphatase 3 (Homo sapiens) (UniProt P51452). Briefly: inhibition of human DUSP3 activity – biochemical, absorbance, uHTS, primary screen (AID 1654). The settings on record: recombinant VHR phosphatase, pNPP absorbance, at 13.3 µM, hits give high values.
Sequence of Dual specificity protein phosphatase 3 (Homo sapiens) (P51452 whole entry, looked up): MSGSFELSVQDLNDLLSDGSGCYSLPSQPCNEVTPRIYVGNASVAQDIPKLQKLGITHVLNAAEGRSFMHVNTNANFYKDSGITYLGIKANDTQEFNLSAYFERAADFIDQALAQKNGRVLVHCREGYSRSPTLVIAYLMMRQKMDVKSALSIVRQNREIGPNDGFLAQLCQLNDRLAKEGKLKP
On to `O=S(=O)(NC1CCCCC1N1CCCCC1)c1ccc(Cl)cc1` (stereo not drawn), for which the inhibition was 52% (active).
The result for `COc1ccc(S(=O)(=O)N2CCC(C(=O)N3CCCC3)CC2)cc1C` reads -11.4%.
For the compound `CCCCc1ccc(NC(=S)NCCCN2CCOCC2)cc1`, the inhibition is 52.9% (active).
With `Cn1c(=O)n(C)c2cc(S(=O)(=O)N3CCCc4ccccc43)ccc21`, the inhibition was 3.5%.
The result for `COc1ccc(CCc2nc(-c3cccs3)no2)cc1` reads -3.6%; that for `CC(=O)c1ccc(OC(=O)N2CCOCC2)cc1`, 1.7%.
In the case of `Cc1c(Cl)cccc1NC(=S)NCC(O)c1ccccc1` (stereo not drawn) it was 2.3%; in that of `O=[N+]([O-])c1cc([N+](=O)[O-])c(Oc2cc(F)cc(F)c2F)cc1NN1CCCCC1`, 16.6%.
Consider `COc1cc2c(cc1OC)CN(C(=O)c1cc(S(=O)(=O)N3CCCCC3)ccc1Cl)CC2`, for which the inhibition is 8.6%.
With `COc1ccc(Nc2cc(=O)oc3ccccc23)cc1`, the inhibition was 11.9%.
As to `COc1ccccc1OCCOc1ccc(/C=C2\C(=N)N3N=C(C)SC3=NC2=O)cc1`, the inhibition is 59.3% (active).
Regarding `COCCNC(=O)C1CCN(C(=O)C2CC(=O)N(c3ccc(C)cc3)C2)CC1` (stereo not drawn), the inhibition is 50% (active).
In the case of `CCN(CC)CCCNC(=O)Cn1cnc2sc(C)c(S(=O)(=O)N3CCN(c4ncccn4)CC3)c2c1=O`, the inhibition was 7.7%.
As for `Cc1ccc(S(=O)(=O)N2CCC(C(=O)N[C@@H](C)C(=O)NCCc3ccccc3)CC2)cc1`, the inhibition was 6.2%.
In the case of `O=C(Nc1nccs1)C1CCCN1S(=O)(=O)c1cccc2cccnc12` (stereo not drawn) it was 56.5% (active).
Take `CC(=O)N[C@@H](C)C(=O)N1CCC(n2nccc2NC(=O)CCCc2ccccc2)CC1`: the inhibition is 10.4%.
In the case of `COC(=O)c1c(C)[nH]c(C(=O)/C=C/c2ccc(Cl)cc2)c1C`, the inhibition is -0.3%.
For `CC1CCN(C(=O)c2ccc(S(=O)(=O)Cc3cc(F)ccc3F)c([N+](=O)[O-])c2)CC1`, the inhibition was 4.1%.
For `Cc1ccc(NC(=S)N(CCCN2CCC(C)CC2)Cc2ccco2)cc1`, the inhibition was 53.6% (active).
As for `CN(C)CCCn1c(SCc2ccc(Cl)cc2)nnc1-c1ccncc1`, the inhibition was 24%.
With `Cc1ccc(NC(=O)C2CCCN2S(=O)(=O)c2cccc3cccnc23)c(C)c1` (stereo not drawn), the inhibition was -0.7%.
The result for `COc1ccc(NC(=S)N2CCCC(CO)C2)c(OC)c1` (stereo not drawn) reads -17.2%; that for `Cc1cccc2nc(CNc3ccc(F)cc3)cn12`, -14.9%; that for `CCn1nnnc1SCC(=O)c1ccc(C)cc1C`, 8.9%.
The result for `CCCCCn1c(=O)[nH]c2cc(C(=O)NCCCN3CCCCC3C)ccc2c1=O` (stereo not drawn) reads 22.4%; that for `COc1ccc(N2CCN(C(C)=C3C(=O)c4ccccc4C3=O)CC2)cc1`, 30.2%; that for `Cc1c(CCC(=O)O)c(=O)oc2cc3occ(-c4ccccc4)c3cc12`, -4.9%.
For `Cc1ccc(S(=O)(=O)N2CCC(C(=O)N[C@@H](C)C(=O)NCc3ccccc3)CC2)cc1`, the inhibition was 1.5%.
